Laboratory results reported in PubChem BioAssay AID624255 (Broad Institute, 2012).
The whole screen tested about 77,000 compounds, of which about 4,600 (6%) were called active. Another 1% or so got no clear call; they are omitted.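 Rule for the calls: active = mean inhibition above about 93%, with at least 55% of replicates each passing it (limit read from the data, passing the limit was not always enough); inconclusive = only one of those two conditions holds; inactive = neither condition holds.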 Shown is part of a subset that was picked to be rich in actives.

Experiment: T. cruzi intracellular proliferation inhibitors, primary screen, cell-based, beta-gal Tulahuen parasites, NIH3T3 host, luminescence (AID 624255)
Settings: T. cruzi beta-gal in NIH3T3, GalScreen luminescence, 90 h; at 8.34 µM; stronger effect = higher value

Row | Structure (SMILES) | inhibition
1 | C[C@H](CO)N1C[C@H](C)[C@@H](CN(C)C(=O)C2CCCCC2)Oc2cc(-c3ccccc3)ccc2S1(=O)=O | 103% (active)
2 | CCCC#Cc1ccc([C@H]2[C@@H](CO)N3CCCCN(S(=O)(=O)CC)C[C@H]23)cc1 | 65.9% (inactive)
3 | C[C@@H]1CN([C@H](C)CO)C(=O)c2cc(NS(C)(=O)=O)ccc2O[C@@H](C)CCCCO[C@H]1CN(C)S(=O)(=O)c1cn(C)cn1 | 104% (active)
4 | Cc1ccccc1-c1ccc([C@@H]2[C@H](CO)N3CCCCN(S(=O)(=O)c4ccc(F)cc4)C[C@@H]23)cc1 | 112% (active)
5 | O=C(C[C@H]1CC[C@H]2[C@@H](COC[C@H](O)CN2C(=O)c2ccccc2F)O1)NCc1ccccc1 | -22.2% (inactive)
6 | CC(C)CC#Cc1cnc2c(c1)C(=O)N([C@H](C)CO)C[C@H](C)[C@H](CN(C)CC1CCOCC1)O2 | 60.8% (inactive)
7 | CCNC(=O)Nc1ccc2c(c1)C(=O)N(C)[C@@H]1CC[C@H](CC(=O)NC3CCCCC3)O[C@H]1CO2 | 36% (inactive)
8 | C[C@H]1CN([C@@H](C)CO)C(=O)c2cc(-c3cccc(F)c3)cnc2O[C@@H]1CN(C)S(C)(=O)=O | 36.8% (inactive)
9 | C[C@@H]1CN([C@@H](C)CO)C(=O)c2cc(NC(=O)Nc3ccc4c(c3)OCO4)ccc2O[C@@H]1CN(C)Cc1ccc(Oc2ccccc2)cc1 | 100% (active)
10 | C[C@@H]1CCCCO[C@@H](CN(C)Cc2ccc(C(F)(F)F)cc2)[C@H](C)CN([C@H](C)CO)C(=O)c2cc(NS(=O)(=O)c3ccc(F)cc3)ccc2O1 | 56.1% (inactive)
11 | C[C@@H]1CN([C@H](C)CO)C(=O)c2cc(NC(=O)c3ccccc3)ccc2O[C@@H](C)CCCCO[C@H]1CN(C)S(=O)(=O)c1ccccc1 | -19.9% (inactive)
12 | O=C(c1ccncc1)N1CCCCN2[C@H](CO)[C@@H](c3ccc(C#Cc4ccccn4)cc3)[C@H]2C1 | 91.2% (inactive)
13 | C[C@H](O)C#Cc1ccc2c(c1)O[C@H](CN(C)Cc1cncnc1)[C@H](C)CN([C@@H](C)CO)S2(=O)=O | 36.8% (inactive)
14 | CN(C)CC#Cc1ccc([C@H]2[C@@H](CO)N(C(=O)C3CCC3)[C@H]2C#N)cc1 | 69.2% (inactive)
15 | CNC(=O)C[C@H]1CC[C@@H]2[C@@H](COc3ccc(NC(=O)c4ccc(F)c(F)c4)cc3C(=O)N2C)O1 | -6.57% (inactive)
16 | C[C@@H]1CCCCO[C@H](CN(C)C(=O)c2ccccc2)[C@@H](C)CN([C@H](C)CO)C(=O)c2cc(NC(=O)Nc3cccc4ccccc34)ccc2O1 | -46.1% (inactive)
17 | Cc1noc(C)c1S(=O)(=O)Nc1ccc2c(c1)C(=O)N([C@@H](C)CO)C[C@@H](C)[C@@H](CN(C)S(=O)(=O)c1ccccc1)OCCCC[C@H](C)O2 | -37.4% (inactive)
18 | COc1ccc(S(=O)(=O)N(C)C[C@@H]2OCCCC[C@@H](C)Oc3ccc(N(C)C)cc3C(=O)N([C@@H](C)CO)C[C@@H]2C)cc1 | 46.8% (inactive)
19 | C[C@@H](O)C#Cc1ccc([C@H]2[C@H]3CN(C(=O)c4ccc5c(c4)OCO5)CCCCN3[C@H]2CO)cc1 | 26% (inactive)
20 | O=C(C[C@@H]1C[C@@H]2c3cc(NC(=O)NC4CCCC4)ccc3O[C@@H]2[C@@H](CO)O1)NCc1ccccc1 | 52.2% (inactive)
21 | COc1cccc(CNC(=O)c2cc3c(c(-c4cccc(-c5ccc(C#N)cc5)c4)n2)[C@@H](CCO)N([S@](=O)C(C)(C)C)C3)c1 | 84.2% (inactive)
22 | C[C@@H]1CN([C@H](C)CO)C(=O)CCCn2nncc2CO[C@@H]1CN(C)Cc1ccc(C(=O)Nc2ccccc2N)cc1 | 103% (active)
23 | O=S(=O)(c1ccccc1)N1CC[C@@H]2[C@@H](CO)Nc3ccc(C#Cc4cccc(F)c4)cc3[C@@H]21 | 105% (active)

Row | Structure (SMILES) | inhibition
24 | O=C(Cc1ccccn1)NCC[C@H]1CC[C@@H](NS(=O)(=O)c2ccc(F)cc2)[C@H](CO)O1 | 13.9% (inactive)
25 | C[C@@H]1CCCCO[C@@H](CN(C)CC2CC2)[C@@H](C)CN([C@H](C)CO)C(=O)c2cc(NC(=O)Nc3cccc4ccccc34)ccc2O1 | 86.5% (inactive)
26 | C[C@@H]1CN([C@@H](C)CO)C(=O)c2cc(NC(=O)Nc3cccc4ccccc34)ccc2O[C@H]1CN(C)Cc1ccc(Cl)c(Cl)c1 | 97.7% (active)
27 | COc1ccc(S(=O)(=O)N(C)C[C@@H]2Oc3c(NC(=O)NC(C)C)cccc3C(=O)N([C@@H](C)CO)C[C@@H]2C)cc1 | 11.6% (inactive)
28 | CC(C)C#Cc1ccc([C@H]2[C@@H](CO)N3CCCCN(C(=O)Nc4ccccc4)C[C@H]23)cc1 | 49.6% (inactive)
29 | COc1ccc(NC(=O)Nc2ccc3c(c2)C(=O)N([C@H](C)CO)C[C@H](C)[C@@H](CN(C)Cc2ccc(C(=O)O)cc2)OCCCC[C@H](C)O3)cc1 | 51% (inactive)
30 | CCCNC(=O)N(C)C[C@H]1Oc2ncc(C#CC(C)C)cc2C(=O)N([C@@H](C)CO)C[C@@H]1C | 53.3% (inactive)
31 | O=C(C[C@H]1C=C[C@H](NC(=O)Nc2ccccc2F)[C@@H](CO)O1)NCc1ccc(Cl)cc1 | 27.5% (inactive)
32 | CCCNC(=O)[C@H]1[C@H](CO)[C@H]2Cn3c(ccc(C4=CCCC4)c3=O)[C@H]2N1C(=O)CC1CC1 | -12.5% (inactive)
33 | O=S(=O)(c1ccc(F)cc1)N1CCCCN2[C@H](C1)[C@H](c1ccc(C3=CCCCC3)cc1)[C@@H]2CO | 99.1% (active)
34 | COc1ccc(NC(=O)Nc2ccc3c(c2)C(=O)N([C@H](C)CO)C[C@@H](C)[C@@H](CN(C)C(=O)NC(C)C)OCCCC[C@H](C)O3)cc1 | 38.7% (inactive)
35 | C[C@@H](NC(=O)[C@H]1[C@H](CO)[C@H]2Cn3c(cccc3=O)[C@H]2N1C(=O)C1CC1)c1ccccc1 | -11.1% (inactive)
36 | C/C=C/c1ccc([C@@H]2[C@@H](CO)N(C(=O)CC)[C@H]2CN(C)C(=O)C2CC2)cc1 | 15% (inactive)
37 | CCCC#Cc1ccc([C@@H]2[C@@H](C#N)N(C(=O)C3CCC3)[C@H]2CO)cc1 | 92.4% (inactive)
38 | C[C@@H]1CCCCO[C@@H](CN(C)S(=O)(=O)c2ccc(F)cc2)[C@@H](C)CN([C@@H](C)CO)C(=O)c2cc(NS(=O)(=O)c3cccs3)ccc2O1 | 10.6% (inactive)
39 | N#C[C@H]1[C@@H](c2ccc(C3=CCCCC3)cc2)[C@@H](CO)N1C(=O)NC1CCCCC1 | 101% (active)
40 | O=C(Cc1ccccn1)NCC[C@H]1CC[C@H](NS(=O)(=O)c2ccccc2)[C@@H](CO)O1 | 44.9% (inactive)
41 | COc1cccc(CNC(=O)C[C@H]2CC[C@@H](NC(C)=O)[C@@H](CO)O2)c1 | -45.2% (inactive)
42 | CCC(=O)NC[C@H]1[C@@H](c2ccc(C3=CCCC3)cc2)[C@@H](CO)N1C(=O)C1CC1 | 21.5% (inactive)
43 | COc1ccccc1NC(=O)N1C[C@H](O)COC[C@H]2O[C@H](CC(=O)NCCc3ccccc3)CC[C@@H]21 | -5.34% (inactive)
44 | CS(=O)(=O)N1[C@H](C#N)[C@H](c2ccc(C#CC3CCCC3)cc2)[C@H]1CO | 91.5% (inactive)
45 | O=C(NCc1ccccn1)[C@@H]1[C@@H](CO)[C@@H]2Cn3c(ccc(/C=C/c4ccccc4)c3=O)[C@H]1N2CC1CC1 | 110% (active)
46 | C[C@@H](O)C#Cc1ccc([C@H]2[C@@H](CO)N3CCCCN(CC4CC4)C[C@@H]23)cc1 | 29.6% (inactive)

Row | Structure (SMILES) | inhibition
47 | COC(=O)[C@@H]1[C@@H](CO)[C@@H]2Cn3c(ccc(-c4ccccc4)c3=O)[C@@H]2N1C(=O)C1CC1 | 59.9% (inactive)
48 | C[C@H](CO)N1C[C@H](C)[C@H](CN(C)C(=O)C2CC2)Oc2ncc(C#Cc3ccccc3)cc2C1=O | 60.3% (inactive)
49 | N#Cc1ccc(-c2ccc3c(c2)[C@H]2[C@H](CCN2Cc2ccc4c(c2)OCO4)[C@@H](CO)N3)cc1 | 79.2% (inactive)
50 | CO[C@H]1CN(C)C(=O)c2cc(NC(=O)C3CCCCC3)ccc2OC[C@H](C)N(C(=O)c2ccccc2)C[C@H]1C | 7.09% (inactive)
51 | CC(=O)N(C)C[C@H]1Oc2cc(C#CC3CC3)ccc2S(=O)(=O)N([C@H](C)CO)C[C@@H]1C | 21.1% (inactive)
52 | CN1[C@@H]2c3ccc(C4=CCCCC4)c(=O)n3C[C@H]1[C@H](CO)[C@H]2C(=O)NCc1ccc(F)cc1 | 66.5% (inactive)
53 | C[C@H]1CCCCO[C@@H](CN(C)Cc2ccc(C(F)(F)F)cc2)[C@@H](C)CN([C@@H](C)CO)C(=O)c2cc(NC(=O)Nc3ccccc3)ccc2O1 | 73.3% (inactive)
54 | OC[C@@H]1Nc2ccc(-c3ccc(F)cc3)cc2[C@@H]2[C@H]1CCN2Cc1ccc(F)cc1 | 22.6% (inactive)
55 | CC(C)NC(=O)N(C)C[C@@H]1Oc2ncc(-c3ccc(C(=O)N(C)C)cc3)cc2C(=O)N([C@H](C)CO)C[C@H]1C | 35.4% (inactive)
56 | OC[C@@H]1[C@H](c2ccc(C#CC3(O)CCCC3)cc2)[C@H]2CN(Cc3cncnc3)CCCCN12 | 101% (active)
57 | CCCC#Cc1cnc2c(c1)C(=O)N([C@H](C)CO)C[C@H](C)[C@@H](CN(C)Cc1ccccc1)O2 | 18.3% (inactive)
58 | CCC(=O)N(C)C[C@@H]1Oc2cc(C#CCN(C)C)ccc2S(=O)(=O)N([C@H](C)CO)C[C@H]1C | 101% (active)
59 | C[C@@H]1CCCCO[C@H](CN(C)S(=O)(=O)c2ccc(F)cc2)[C@H](C)CN([C@@H](C)CO)C(=O)c2cc(NS(=O)(=O)c3ccccc3)ccc2O1 | 112% (active)
60 | C[C@H](CO)N1C[C@H](C)[C@H](CN(C)S(=O)(=O)c2ccccc2)Oc2ncc(-c3cccc(C(F)(F)F)c3)cc2C1=O | 118% (active)
61 | COc1ccc(-c2cnc3c(c2)C(=O)N([C@H](C)CO)C[C@H](C)[C@H](CN(C)S(=O)(=O)c2ccccc2)O3)cc1 | 37.7% (inactive)
62 | C/C=C/c1ccc([C@@H]2[C@@H](CN(C)C(C)=O)N(C(=O)C3CC3)[C@H]2CO)cc1 | -20.4% (inactive)
63 | O=C(C1CCOCC1)N1C[C@H]2[C@@H](c3ccccc31)[C@@H](CO)N2Cc1ccccc1F | -22.5% (inactive)
64 | CN1CCCCN2[C@H](CO)[C@H](c3ccc(-c4ccc(F)cc4)cc3)[C@@H]2C1 | 14.5% (inactive)
65 | C[C@H](O)C#Cc1ccc2c(c1)O[C@@H](CN(C)Cc1cncnc1)[C@H](C)CN([C@H](C)CO)S2(=O)=O | -5.8% (inactive)
66 | O=C(NC1CCCCC1)[C@@H]1[C@@H](CO)[C@@H]2Cn3c(cccc3=O)[C@@H]2N1C(=O)CC1CC1 | -9.4% (inactive)
67 | COc1ccc(NC(=O)Nc2ccc3c(c2)C(=O)N([C@H](C)CO)C[C@H](C)[C@@H](CN(C)S(=O)(=O)c2ccc(OC)cc2)OCCCC[C@H](C)O3)cc1 | -12% (inactive)
68 | CCCC(=O)Nc1ccc2c(c1)C(=O)N(C)C[C@@H](OC)[C@H](C)CN(C(C)=O)[C@H](C)CO2 | -1.03% (inactive)
